From PubChem BioAssay
MITF act – increases MITF-driven TRPM1 promoter luciferase signal. SK-MEL-5 TRPM1-promoter luciferase, 24 h; % of positive control, neutral wells = 0. activation, % at 12.5 µM. 0.75% of 300,000 active. AID 588334;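 active means mean activation of at least 80% with every replicate also reaching 80%; inconclusive means mean reaches 80% but some replicate falls short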;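 further: 0% = neutral control wells and 100% = parthenolide positive control wells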
Wnt bcat act – Wnt/beta-catenin pathway activation; Wnt/beta-catenin reporter cell assay, activator, plate reader; activation, % at 9.35 µM; 1.2% of 300,000 active; AID 743398; in the data active means activation above about 30%, passing the limit was not always enough; inconclusive means no clear call, values can overlap the other calls;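 further: 0% = neutral control wells and 100% = positive control wells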
PfHsp90 yeast 2 – growth inhibition of yeast expressing Plasmodium Hsp90. S. cerevisiae expressing PfHsp90, BacTiter-Glo ATP, 48 h; yeast lacking PDR1 and PDR3 efflux regulators. inhibition, % at 9.4 µM. 0.32% of 310,000 active. AID 504621;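 active means every replicate shows inhibition above about 80%, whatever the replicate mean, limit read from the data; inconclusive means mean inhibition reaches the set limit but some replicate falls short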;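 further: 0% = DMSO neutral controls and 100% = 20 µM radicicol positive controls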
MITF TRPM1 inh – MITF TRPM1 promoter inhibition in SK-MEL-5 cells. inhibition, % at 12.5 µM. SK-MEL-5 TRPM1 promoter luciferase, 24 h. 0.83% of 330,000 active;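 active means mean inhibition across replicates of 60% or more, whatever share of single replicates reaches that level; inconclusive means some that reach 60%, reason not given; inactive means mean inhibition across replicates below 60%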
NSD2 inh – blocks human histone methyltransferase NSD2; NSD2 peptide methylation, AlphaScreen, 120 min; O96028; AID 743445; 0.54% of 310,000 active; inhibition, % at 12.5 µM; in the data active means inhibition above about 50%
Target sequence (O96028 whole entry, looked up): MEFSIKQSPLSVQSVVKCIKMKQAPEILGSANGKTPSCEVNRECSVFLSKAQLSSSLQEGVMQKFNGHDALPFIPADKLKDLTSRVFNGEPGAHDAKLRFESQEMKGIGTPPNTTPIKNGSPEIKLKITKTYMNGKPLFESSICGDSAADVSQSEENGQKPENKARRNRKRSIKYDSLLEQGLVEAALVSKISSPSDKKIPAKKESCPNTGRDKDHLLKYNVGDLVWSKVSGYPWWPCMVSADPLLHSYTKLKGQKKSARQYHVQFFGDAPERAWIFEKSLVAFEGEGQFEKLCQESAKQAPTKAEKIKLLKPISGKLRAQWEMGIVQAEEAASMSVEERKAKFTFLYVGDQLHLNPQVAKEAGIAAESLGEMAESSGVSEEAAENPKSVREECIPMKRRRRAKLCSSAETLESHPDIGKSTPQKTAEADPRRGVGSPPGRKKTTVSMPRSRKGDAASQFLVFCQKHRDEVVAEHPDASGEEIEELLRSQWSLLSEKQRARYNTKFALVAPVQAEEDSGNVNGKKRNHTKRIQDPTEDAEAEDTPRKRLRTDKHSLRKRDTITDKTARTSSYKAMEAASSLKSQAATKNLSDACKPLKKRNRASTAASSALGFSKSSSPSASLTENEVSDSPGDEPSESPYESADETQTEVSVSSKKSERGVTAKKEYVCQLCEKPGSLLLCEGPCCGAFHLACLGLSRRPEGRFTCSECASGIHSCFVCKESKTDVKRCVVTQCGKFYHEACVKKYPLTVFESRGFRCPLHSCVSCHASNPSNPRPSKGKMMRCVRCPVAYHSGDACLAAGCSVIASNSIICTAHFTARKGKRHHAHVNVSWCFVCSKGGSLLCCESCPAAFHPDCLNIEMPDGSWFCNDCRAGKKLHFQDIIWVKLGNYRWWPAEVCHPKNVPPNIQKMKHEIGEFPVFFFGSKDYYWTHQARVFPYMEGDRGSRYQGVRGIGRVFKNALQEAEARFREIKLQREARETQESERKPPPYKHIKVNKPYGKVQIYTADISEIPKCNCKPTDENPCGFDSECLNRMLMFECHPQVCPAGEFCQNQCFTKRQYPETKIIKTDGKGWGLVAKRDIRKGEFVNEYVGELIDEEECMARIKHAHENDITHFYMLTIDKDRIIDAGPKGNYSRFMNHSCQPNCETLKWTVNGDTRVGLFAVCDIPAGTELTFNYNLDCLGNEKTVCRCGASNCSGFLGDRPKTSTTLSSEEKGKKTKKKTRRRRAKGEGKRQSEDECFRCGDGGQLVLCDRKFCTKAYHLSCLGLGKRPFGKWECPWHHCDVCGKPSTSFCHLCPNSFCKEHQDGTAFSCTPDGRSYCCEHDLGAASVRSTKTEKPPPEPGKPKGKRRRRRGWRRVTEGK
Glyco luc inh – blocks N-linked glycosylation in D54 reporter cells | D54 ERlucT glycosylation luciferase reporter, 24 h; percent of 100 nM tunicamycin response | reporter increase, % at 12.5 µM | 0.23% of 360,000 active | AID 588692;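 active means mean luciferase reporter signal, scaled so untreated is 0 and the glycosylation-blocking control 100, at or above a set limit in every replicate; inconclusive means mean reaches the limit but not every replicate does; inactive means mean below the limit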;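 further: luciferase carries N-glycosylation sites so blocking glycosylation raises the light; 0% = median of neutral control wells and 100% = median of 100 nM tunicamycin wells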
* marks the source's active call; other numbers are inactive results; ? = inconclusive; · = no result shown. Hits are enriched below; roughly 2.9% of the tested compounds scored in any of these assays.

SMILES | MITF act | Wnt bcat act | PfHsp90 yeast 2 | MITF TRPM1 inh | NSD2 inh | Glyco luc inh
Cc1c(Cl)cccc1NC(=S)N=Nc1c(O)n(CN2CCOCC2)c2ccccc12 | -15 | · | 107* | 24 | · | 4
CN(C)/C=C/C(=O)/C=C/c1ccc(Cl)cc1Cl | 92* | ? | -9 | -88 | 5 | -1
CCc1cccc(CC)c1NC(=O)C1CC(=O)N(c2ccc3c(c2)OCCO3)C1 (stereo unspecified) | 1 | -8 | 0 | 4 | -3 | 1
Cc1ccc(-c2nnc(SCC(=O)Nc3ccccc3F)o2)cc1 | -76 | -11 | -9 | 76* | · | -21
Cc1nn(-c2ccc(Br)cc2)c(=O)c2ccccc12 | 22 | 42* | 6 | -14 | -3 | -4
Oc1c(CN2CCCCC2)cc(Br)c2cccnc12 | -78 | · | 104* | 75* | -2 | -10
S=c1nc(C2COc3ccccc3O2)[nH][nH]1 (stereo unspecified) | 4 | 1 | -79 | -2 | -3 | 3
COc1ccc(N/C=C\C(=O)c2ccc3c(c2)OCO3)cc1 | 53 | 75* | 4 | -55 | 4 | -6
Cc1ccc(-c2nnc(SCc3ccccc3F)o2)cc1 | 99* | 29 | 7 | -94 | -1 | -8
CCn1c(C)cc(C=C2C(=O)c3ccccc3C2=O)c1C | 5 | 9 | -11 | -5 | 4 | -12
O=C(O)c1ccc(NC2=C/C(=N/S(=O)(=O)c3cccs3)c3ccccc3C2=O)cc1 | · | -6 | · | · | · | 3
Cc1cccc(CCNC(=O)Cn2ncc3c2-c2cc(C)ccc2OC3)c1 | · | · | · | · | 1 | ·
COc1cc2c(cc1OC)C(c1cccs1)N(C(=O)C(C)C)CC2 (stereo unspecified) | · | · | 11 | -4 | -1 | 5
Cc1ccc(NCCC(=O)c2cccs2)cc1C | 106* | -1 | 5 | -103 | 5 | -11
O=C(CSc1nc2ccccc2c(=O)n1CCCO)NCc1ccccc1 | 9 | -14 | 5 | -11 | 0 | 4
COc1cccc(C(=O)N[C@@H](Cc2cccnc2)C(=O)N2CCC[C@H]2C(=O)NC2CCCC2)c1 | · | -2 | · | · | · | ·
CC1(c2ccc3c(c2)OCCO3)NC(=O)N(CC(=O)Nc2c(F)cccc2F)C1=O (stereo unspecified) | 3 | 0 | · | -3 | 14 | 3
C=CCn1c(SCC(=O)N(C)C)nc2cc(C(=O)O)ccc2c1=O | -16 | -1 | 41 | 16 | 7 | 1
COc1ccc(/C=C\C(=O)O[C@@H]2C(O)C(O[C@@H]3OC(C)[C@H](O[C@@H]4OCC(O[C@H]5O[C@H](CO)[C@@H](O)C(O)C5O)C(O)C4O)C(O)C3O)[C@H](OC(=O)[C@]34CCC(C)(C)C[C@@H]3C3=CCC5[C@@]6(C)CC(O)C(O[C@@H]7OC(CO)C(O)[C@H](O)[C@H]7O)[C@@](C)(C(=O)O)C6CC[C@@]5(C)[C@]3(CO)CC4)O[C@H]2C)cc1 (stereo partly specified) | -65 | · | 108* | 68* | · | -11
COc1ccc(C2SCCN2S(=O)(=O)c2ccc(NC(C)=O)cc2)cc1 (stereo unspecified) | 6 | -1 | 23 | -2 | -6 | 3
COc1ccc(NC(=O)COC(=O)c2n[nH]c3ccccc23)cc1 | · | · | · | · | -2 | ·
Cc1nc2cc(C(=O)N3CCN(C(=O)C(C)(C)C)CC3)ccc2n1C1CCCC1 | · | · | · | · | 11 | ·
CCCCN1C(=O)C(=O)NC[C@@H]1CC1CCCCC1 | · | · | · | · | -1 | ·
O=C(Nc1ccccn1)c1cccc(S(=O)(=O)N2CCCc3ccccc32)c1 | -11 | -6 | 21 | 14 | 0 | -4
CCCCCN1C=CC(=C2C(=O)c3ccccc3C2=O)C=C1 | -98 | 0 | 62 | 99* | 1 | -20
SMILES | MITF act | Wnt bcat act | PfHsp90 yeast 2 | MITF TRPM1 inh | NSD2 inh | Glyco luc inh
Oc1c(N=NC(=S)Nc2ccccc2F)c2ccccc2n1Cc1ccccc1Cl | -10 | 0 | -11 | 10 | -3 | -1
Cc1ccc(C2=NN3C(C(=O)c4ccccc4)Oc4ccccc4C3C2)cc1 (stereo unspecified) | · | 43* | · | -32 | -6 | -3
O=c1c2c(nc3cc(-c4ccc(Br)cc4)[nH]n13)CCCC2 | 109* | 14 | 0 | -105 | 2 | -4
CCCCNC(=O)C[C@H]1C[C@@]2(C(=O)OC)C(=C[C@H](COCc3ccccc3)O[C@@H]2C)N(CCC2=CCCCC2)C1=O | · | -2 | · | · | · | ·
Cc1c(O)ccc(/C(Cc2ccc3ccccc3n2)=N\O)c1O | · | 36* | 20 | 3 | 1 | -7
C=C1C(=O)C=C2CN(C(=O)c3ccccc3)[C@@](Cc3ccc(F)cc3)(C(=O)OC)[C@@H]12 | -99 | · | 3 | 99* | · | -21
COc1ccccc1C(=O)N1CCN(C(=O)[C@@H](Cc2ccccc2)NC(=O)[C@H]2O[C@@H](n3cnc(C(N)=O)n3)[C@H](O)[C@@H]2O)CC1 | · | 0 | · | · | · | ·
O=C(CN1C(=O)c2ccccc2S1(=O)=O)c1ccc2c(c1)OCCCO2 | · | -3 | 4 | 82* | -2 | -20
CC(C)(C)c1ccc(C(=O)Nc2cccc(C(=O)N3CCOCC3)c2)cc1 | 16 | 10 | -14 | -16 | 0 | -7
O=[N+]([O-])c1c(NCCCO)cc(Sc2ccc(Cl)cc2)c2nonc12 | -92 | · | 15 | 92* | 1 | 9
CC(C)(C)c1ccc(C(O)CCCN2CCC(C(O)(c3ccccc3)c3ccccc3)CC2)cc1 (stereo unspecified) | -94 | -2 | 5 | 94* | · | -17
COc1ccc(CNC(=O)C(=O)NCC(c2ccco2)N2CCOCC2)cc1 (stereo unspecified) | 3 | 40* | 17 | 2 | -2 | 0
CC(C)=CCc1c(O)cc2c(c1O)C(=O)CC(c1ccccc1)O2 (stereo unspecified) | -19 | 0 | -37 | 23 | · | 1
COC(=O)/C(=C1/Oc2ccc(C(C)(C)C)cc2S1)C(F)(F)F | 72 | 37* | 8 | -77 | -2 | -9
O=C1N(Cc2cccc(Cl)c2)C[C@@H]2C[C@@H](c3ccccn3)N3CCC[C@@]123 | -2 | 33* | -3 | 3 | -1 | 5
COC(=O)c1cc2c(c3c4cc(C)ccc4n(S(=O)(=O)c4ccc(OC)cc4)c13)C(=O)N(Cc1ccc(C(F)(F)F)cc1)C2 | · | -5 | · | · | · | ·
Cc1csc2nc(CSc3ccc(Cl)cc3)cn12 | 92* | · | -9 | -93 | -2 | -8
CCCCCCCCCCCCCCCC[n+]1ccccc1 | -81 | -29 | 114* | 82* | 12 | -12
Cc1cccc2c1CCC1CN(Cc3ccccc3)S(=O)(=O)N21 (stereo unspecified) | · | · | · | · | 10 | ·
COc1ccc(CCNC(=O)CSc2nc3ccsc3c(=O)n2Cc2ccccn2)cc1OC | · | 3 | · | · | -3 | 1
CCOc1ccc(-n2c(-c3ccccc3)c[n+]3c2CCC3)cc1 | -37 | -1 | 7 | 33 | -4 | -3
Cc1cc(N2CCOCC2)ccc1/C=C1\SC(=O)N(C(C)C)C1=O | 59 | -4 | 1 | -67 | · | -4
Cc1ccc(-c2n[nH]c(=S)c3ccccc23)cc1S(=O)(=O)NCC1CCCO1 (stereo unspecified) | -5 | -1 | -35 | 8 | 32 | 4
CCc1c(-c2ccccc2F)ncn1CCc1ccccc1OC | · | 0 | · | · | 6 | ·
COC(=O)c1cn(C(=O)OC)c2ccccc12 | 12 | -8 | 12 | -11 | -1 | 0
